Growth data for 14 molecules are collected here from PubChem BioAssay (NCI).

The structures appear in SMILES notation. About 83,000 compounds went through this panel and 20% of them were active in at least one assay; those are over-represented in the sample as a whole.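 Interpretation: 100, growth as untreated; towards 0, rising growth inhibition; 0, no net growth; 0 to -100, cell death. Compounds scoring below 10 were considered active.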 Calls of active or inactive are those of the source.

For this assay, the system named is HL-60(TB) leukemia. Kind of assay: NCI-60 one-dose screen, 48 h (100 = growth as untreated, 0 = no growth, -100 = all killed). The following applies: 10 µM unless noted.
For the molecule `O=C(Nc1ccccc1C(=O)N/N=C(\c1ccccc1)c1ccccn1)c1ccc(F)cc1`, the growth was -1.1% (active). Regarding `Nc1ncnc2c1N=C(c1ccc(Br)cc1)CC(c1cccc(Nc3ccnc4cc(C(F)(F)F)ccc34)c1)N2` (centres undefined), the growth is 38.1% (inactive). As for `Nc1c(C(=O)Nc2c(Cl)cccc2Cl)sc2nc3c(cc12)C(=O)CCC3`, the growth was 11.5% (inactive). Turning to `CCN(CC)CCN1CC(=O)Nc2cc(Cl)ccc21`, the growth is 98.9% (inactive). `CCN(CC)CCOc1ccccc1C`: the growth is 101% (inactive). Turning to `O=C(CN1CCN(c2ccc(Cl)cc2)CC1)N1CCN(c2nnc(-c3ccccc3)c(-c3ccccc3)n2)CC1`, the growth was -50.1% (active). Consider `O=C1/C(=C/c2cccc(OCc3ccccc3)c2)Oc2cc(OCCN3CCCCC3)ccc21`, for which the growth was 67% (inactive). For `O=C(/C=C/c1cccs1)Nc1ncc(Cc2ccc(Cl)c(Cl)c2)s1` the value was 14% (inactive); for `CCN(CC)CCC(CNc1c2ccc([N+](=O)[O-])cc2nc2cc(OC)c(OC)cc12)c1ccccc1` (centres undefined), -15.9% (active). `Cc1cccc2c(=O)c3c(sc12)c(NCCN)nc1ccccc13`: the growth is -62.7% (active). In the case of `Clc1ccc(N2N=C(c3cccc(Nc4ccncc4)c3)CC2c2ccc3c(c2)OCO3)cc1` (centres undefined) it was 22.5% (inactive); in that of `Cn1cc(-c2csc(-c3cn(C)c4ccc(F)cc34)n2)c2cnccc21`, -44.8% (active). On to `CCOC(=O)Sc1ncnc2nc[nH]c12`, for which the growth is 2.99% (active).

Take `C=C(C)[C@@H]1CC[C@]2(COC3CCCCO3)CC[C@]3(C)[C@H](CC[C@@H]4[C@@]5(C)C=C(C=O)C(=O)C(C)(C)[C@@H]5CC[C@]43C)[C@@H]12` (some centres undefined): the growth is -25.8% (active).
